Measured values from PubChem BioAssay (NCI).
Compounds without any hit were thinned out: in the full panel of roughly 79,000, 15% have a hit. Active and inactive are the calls of the source. No stated cut-off is given here; in the data, active means growth inhibition above about 70%; inactive means the rest.

Experiments:
[1] = NCI Yeast Anticancer Drug Screen. Data for the mlh1 strain (AID 171);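 further: 0% = growth of vehicle-treated control cultures of the same strain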; details: S. cerevisiae mlh1 strain growth inhibition, stronger effect = higher value
Procedure, shortened: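 Yeast carrying a defined genetic alteration in DNA damage repair or cell cycle control were exposed to test compounds. Growth inhibition was measured relative to vehicle-treated controls.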

[2] = NCI Yeast Anticancer Drug Screen. Data for the mlh1 rad18 strain (AID 175); details: S. cerevisiae mlh1 rad18 strain growth inhibition, stronger effect = higher value
Procedure, shortened: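 Growth inhibition of the yeast strain was measured after compound exposure and expressed relative to vehicle-treated controls. The strain carries defined defects in DNA damage repair.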

[3] = NCI Yeast Anticancer Drug Screen. Data for the rad18 strain (AID 177); details: S. cerevisiae rad18 mutant growth inhibition, stronger effect = higher value
Procedure, shortened: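 Yeast carrying a defined DNA damage repair alteration were exposed to compounds. Growth inhibition was expressed relative to vehicle-treated controls.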

[4] = NCI Yeast Anticancer Drug Screen. Data for the rad52 strain (AID 147);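 further: 0% = growth of vehicle-treated control cultures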; details: S. cerevisiae rad52 mutant growth inhibition, stronger effect = higher value
Procedure, shortened: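 Yeast strain carrying a DNA damage repair alteration was exposed to test compounds. Growth inhibition was measured relative to vehicle-treated controls.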

[5] = NCI Yeast Anticancer Drug Screen. Data for the wt1 strain (AID 149);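 further: 0% = growth of vehicle-treated wt1 cultures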; details: S. cerevisiae wt1 strain (SPY 50644) growth inhibition, stronger effect = higher value
Procedure, shortened: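 Measured: growth of wt1 yeast under compound versus vehicle treatment, reported as inhibition.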

[6] = NCI Yeast Anticancer Drug Screen. Data for the rad50EPP+ strain (AID 151);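 further: 0% = growth of vehicle-treated control cultures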; details: S. cerevisiae rad50 mutant strain, stronger effect = higher value
Procedure, shortened: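 Yeast strain carrying rad50 alteration (rad50EPP+) exposed to compounds; growth inhibition measured relative to vehicle-treated controls.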

[7] = NCI Yeast Anticancer Drug Screen. Data for the rad50 strain (AID 155);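 further: 0% = growth of vehicle-only cultures of the same strain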; details: S. cerevisiae rad50 strain growth inhibition, stronger effect = higher value
Procedure, shortened: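 Growth of the mutant yeast was measured after compound exposure and referenced to vehicle-treated cultures.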

[8] = NCI Yeast Anticancer Drug Screen. Data for the mec2-1 strain (AID 157); details: S. cerevisiae mec2-1 strain, stronger effect = higher value
Procedure, shortened: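 mec2-1 yeast strain, carrying an alteration in DNA damage repair or cell cycle control, was exposed to compounds; growth inhibition was measured relative to vehicle-treated controls.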

[9] = NCI Yeast Anticancer Drug Screen. Data for the rad14 strain (AID 159);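 further: 0% = growth of vehicle-treated control cultures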; details: S. cerevisiae rad14 strain growth inhibition, stronger effect = higher value
Procedure, shortened: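 Here, inhibition of yeast growth was measured after compound exposure, using a strain with a genetic defect in DNA damage repair and vehicle-treated cultures as the reference.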

[10] = NCI Yeast Anticancer Drug Screen. Data for the sgs1 mgt1 strain (AID 161);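 further: 0% = growth of cultures given vehicle only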; details: S. cerevisiae sgs1 mgt1 strain, stronger effect = higher value
Procedure, shortened: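 This yeast growth screen uses a strain with defined DNA-repair lesions; compound-treated growth is compared with vehicle-treated growth.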

[11] = NCI Yeast Anticancer Drug Screen. Data for the CLN2oe strain (AID 163);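 further: 0% = growth of vehicle-only control cultures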; details: S. cerevisiae CLN2oe strain, stronger effect = higher value
Procedure, shortened: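 Yeast cells carrying a defined cell-cycle control alteration were exposed to test compounds. Growth inhibition was scored against vehicle-treated control cultures.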

[12] = NCI Yeast Anticancer Drug Screen. Data for the cln2 rad14 strain (AID 165);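 further: 0% = growth equal to vehicle treated cultures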; details: S. cerevisiae cln2 rad14 strain, stronger effect = higher value
Procedure, shortened: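 Yeast carrying cln2 and rad14 alterations (cell cycle control and DNA damage repair) were exposed to compounds. Growth inhibition was measured against vehicle-treated controls.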

[13] = NCI Yeast Anticancer Drug Screen. Data for the bub3 strain (AID 167); details: S. cerevisiae bub3 mutant strain, stronger effect = higher value
Procedure, shortened: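 Whole-cell yeast assay. The mutant strain was incubated with compounds, and growth inhibition was determined by comparison with vehicle-treated cells.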

[14] = NCI Yeast Anticancer Drug Screen. Data for the wt2 strain (AID 169);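 further: 0% = growth of vehicle-treated yeast cultures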; details: S. cerevisiae wt2 strain growth inhibition, stronger effect = higher value
Procedure, shortened: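 Yeast cells were exposed to test compounds, and growth inhibition was measured relative to vehicle-treated controls.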

[15] = NCI Yeast Anticancer Drug Screen. Data for the sgs1 strain (AID 173);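 further: 0% = growth of vehicle-only control cultures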; details: S. cerevisiae sgs1 mutant, stronger effect = higher value
Procedure, shortened: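 Yeast mutant strains carrying defined defects in DNA damage repair or cell cycle control were exposed to test compounds. Growth inhibition was scored against vehicle-treated controls.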

[16] = at 5.0 µM (retest, dose inferred, filed as 0.5)
[17] = at 50.0 µM (retest, dose inferred, filed as 5.0)

Measured: growth inhibition

CCC(NC(C)c1ccccc1)C(=O)c1ccc(OCc2ccccc2)c(OCc2ccccc2)c1 (stereo not given)
inactive: [1]; at 33.0 µM 0% | [1]; at 100.0 µM -3% | [2]; [16] 14% | [2]; at 50.0 µM -4.9% | [3]; at 1.2 µM -13% | [3]; at 3.7 µM -4% | [3]; at 11.0 µM -26% | [3]; at 33.0 µM -27% | [3]; at 100.0 µM -30%
active: [2]; [17] 96%

O=C(/C=N/O)Nc1cc(Cl)c(Cl)cc1Cl
inactive: [4]; at 1.2 µM -45% | [4]; at 3.7 µM -47% | [4]; at 11.0 µM -40% | [4]; at 33.0 µM -1% | [4]; at 100.0 µM 62% | [5]; at 1.2 µM -37% | [5]; at 3.7 µM -35% | [5]; at 11.0 µM -36% | [5]; at 33.0 µM -12% | [5]; at 100.0 µM 3% | [6]; at 1.2 µM -17% | [6]; at 3.7 µM 3% | [6]; at 11.0 µM 6% | [6]; at 33.0 µM 51% | [7]; at 1.2 µM -35% | [7]; at 3.7 µM -21% | [7]; [16] 45% | [7]; at 11.0 µM -33% | [7]; at 33.0 µM 10% | [7]; at 100.0 µM 63% | [8]; at 1.2 µM -34% | [8]; at 3.7 µM -22% | [8]; [16] 55% | [8]; at 11.0 µM -26% | [8]; at 33.0 µM -3% | [8]; at 50.0 µM 65% | [8]; at 100.0 µM 43% | [9]; at 1.2 µM -39% | [9]; at 3.7 µM -31% | [9]; at 11.0 µM -32% | [9]; at 33.0 µM 23% | [10]; [16] -12% | [11]; at 1.2 µM 6% | [11]; at 3.7 µM 18% | [11]; at 11.0 µM 1% | [11]; at 33.0 µM 18% | [11]; at 100.0 µM 63% | [12]; [16] 67% | [13]; at 1.2 µM -32% | [13]; at 3.7 µM -27% | [13]; [16] 17% | [13]; at 11.0 µM -21% | [13]; at 33.0 µM 8% | [13]; at 100.0 µM 57% | [14]; at 1.2 µM -56% | [14]; at 3.7 µM -58% | [14]; at 11.0 µM -38% | [14]; at 33.0 µM -1% | [14]; at 100.0 µM 37% | [1]; at 1.2 µM -34% | [1]; at 3.7 µM -26% | [1]; at 11.0 µM -9% | [1]; at 33.0 µM 37% | [15]; at 1.2 µM -55% | [15]; at 3.7 µM -31% | [15]; at 11.0 µM -36% | [15]; at 33.0 µM 28% | [15]; at 100.0 µM 67% | [2]; [16] 36% | [2]; at 50.0 µM 47.2% | [3]; at 1.2 µM -28% | [3]; at 3.7 µM -18% | [3]; at 11.0 µM -12% | [3]; at 33.0 µM 36%
active: [6]; at 100.0 µM 83% | [7]; [17] 98% | [7]; at 50.0 µM 79.2% | [8]; [17] 98% | [9]; at 100.0 µM 75% | [10]; [17] 84% | [12]; [17] 77% | [13]; [17] 89% | [1]; at 100.0 µM 79% | [2]; [17] 99% | [3]; at 100.0 µM 78%

N#CSC1CCCCNC1=O (stereo not given)
active: [4]; at 33.0 µM 83% | [4]; at 100.0 µM 98% | [5]; at 100.0 µM 93% | [6]; at 33.0 µM 70% | [6]; at 100.0 µM 85% | [7]; at 33.0 µM 86% | [7]; at 100.0 µM 98% | [8]; at 50.0 µM 78.3% | [8]; at 100.0 µM 94% | [9]; at 100.0 µM 99% | [13]; at 50.0 µM 79.7% | [13]; at 100.0 µM 97% | [14]; at 100.0 µM 98% | [1]; at 100.0 µM 98% | [15]; at 33.0 µM 89% | [15]; at 100.0 µM 99% | [2]; at 50.0 µM 95.9%
inactive: [4]; at 1.2 µM 2% | [4]; at 3.7 µM 10% | [4]; at 11.0 µM 32% | [5]; at 1.2 µM -3% | [5]; at 3.7 µM -3% | [5]; at 11.0 µM 9% | [5]; at 33.0 µM 46% | [6]; at 1.2 µM 6% | [6]; at 3.7 µM 18% | [6]; at 11.0 µM 42% | [7]; at 1.2 µM 0% | [7]; at 3.7 µM 3% | [7]; [16] -150% | [7]; at 11.0 µM 36% | [7]; [17] 26% | [7]; at 50.0 µM 54.2% | [8]; at 1.2 µM 4% | [8]; at 3.7 µM 3% | [8]; [16] -47% | [8]; at 11.0 µM 25% | [8]; at 33.0 µM 51% | [8]; [17] 3% | [9]; at 1.2 µM 2% | [9]; at 3.7 µM -4% | [9]; at 11.0 µM 10% | [9]; at 33.0 µM 59% | [10]; [16] -59% | [10]; [17] 35% | [10]; at 50.0 µM 50% | [13]; at 1.2 µM -4% | [13]; at 3.7 µM 4% | [13]; [16] -66% | [13]; at 11.0 µM 36% | [13]; at 33.0 µM 60% | [13]; [17] 2% | [14]; at 1.2 µM 0% | [14]; at 3.7 µM -1% | [14]; at 11.0 µM 10% | [14]; at 33.0 µM 49% | [1]; at 1.2 µM 7% | [1]; at 3.7 µM -4% | [1]; at 11.0 µM 26% | [1]; at 33.0 µM 56% | [15]; at 1.2 µM 1% | [15]; at 3.7 µM 5% | [15]; at 11.0 µM 57% | [2]; [16] -126% | [2]; [17] 58%
